# Experimental data taken from ChEMBL document CHEMBL3433997, “St. Jude Leishmania screening dataset” (2016).
# Target: Solute carrier family 2, facilitated glucose transporter member 1 (Homo sapiens) (UniProt P11166)
# Test: ST_JUDE_LEISH: Cytotoxicity at 2uM final concentration against transgenic Leishmania Mexicana promastigotes LmGLUT1 that are glucose transport deficient and complemented with the human glucose transporter GLUT1. Activity is measured by DNA content using SYBR green in vitro
# Type: functional
# Chain of Solute carrier family 2, facilitated glucose transporter member 1 (Homo sapiens) (P11166 whole entry): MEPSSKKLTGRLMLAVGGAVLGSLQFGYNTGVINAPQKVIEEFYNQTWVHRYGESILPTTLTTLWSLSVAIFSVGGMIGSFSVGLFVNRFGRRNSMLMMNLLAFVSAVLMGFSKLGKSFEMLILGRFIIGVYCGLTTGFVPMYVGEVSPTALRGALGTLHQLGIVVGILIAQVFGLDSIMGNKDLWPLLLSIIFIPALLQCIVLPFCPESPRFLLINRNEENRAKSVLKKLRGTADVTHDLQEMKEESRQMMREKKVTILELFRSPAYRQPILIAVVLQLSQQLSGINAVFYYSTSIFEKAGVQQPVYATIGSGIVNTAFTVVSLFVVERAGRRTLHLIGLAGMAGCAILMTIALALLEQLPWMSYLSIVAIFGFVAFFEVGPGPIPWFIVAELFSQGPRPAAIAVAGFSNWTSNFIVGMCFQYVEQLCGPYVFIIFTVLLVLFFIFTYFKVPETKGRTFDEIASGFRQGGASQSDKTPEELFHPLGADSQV
row,SMILES,inhibition
1,N#Cc1cccc(-c2nc(NCc3cccc(C(F)(F)F)c3)nn2-c2cccc(C(F)(F)F)c2)c1,1.68%
2,O=C(Nc1ccc(-c2ccc(-c3nc4ccccc4[nH]3)s2)cc1)Nc1ccc(Cl)c(Cl)c1,9.56%
3,CCCCN(CCCC)Cc1cc2ccccc2cc1O,3.46%
4,COc1ccccc1CN1CCC(NC(=O)c2ccc(-c3cccc(Cl)c3)s2)CC1,8.99%
5,CCCN1CCC2(CC1)NC(C(=O)NCCC(C)C)Cc1c2[nH]c2cc(Cl)ccc12 (stereo not given),6.25%
6,Cc1cc(N2CCCC2)nc(Nc2ccc(NC(=O)c3ccccc3F)cc2)n1,1.09%
7,CC(C)(C)CC(=O)Nc1ccc(Nc2cc(-c3ccncc3)cc3ncc(C(N)=O)cc23)cc1,-0.38%
8,COc1ccc(CN(C)CCCc2ccc(NC(=O)c3cccc4c(O)c5ccccc5nc34)cc2)cc1OC,6.56%
9,COc1ccc(CNCc2ccsc2)cc1-c1ccc(OC)c(S(=O)(=O)NCCN2CCCC2)c1,1.22%
10,Cc1nc(-c2ccncc2)sc1C(=O)Nc1ccc(Cl)cc1C(=O)Nc1ccc(Cl)cc1,3.13%
11,CCNc1cc(C(=O)N[C@@H](Cc2ccccc2)[C@H](O)CNC23CCC(CC2)CC3)cc(N2CCCCS2(=O)=O)c1,0.73%
12,c1ccc(-c2cc(NCCCCNc3cc(-c4ccccc4)nc4ccccc34)c3ccccc3n2)cc1,6.88%
13,Cc1[nH]c(C)c(-c2ccc(-c3ccc(Cl)cc3)cc2)c(=O)c1Cl,-0.9%
14,CS(=O)(=O)c1ccc(OCCCN(Cc2ccccc2C(F)(F)F)c2ccc(C#N)c(C(F)(F)F)c2)cc1,1.51%
15,CC(=O)Nc1ccc(OCCCCN(Cc2ccccc2C(F)(F)F)c2ccc(C(F)(F)F)c(C#N)c2)c(Cl)c1,0.27%
16,COc1ccc(CC2(c3ccc(F)cc3)N=C(N)N(CCCc3ccc(F)c(F)c3)C2=O)cc1 (stereo not given),2.06%
17,Cc1c(Cl)cccc1S(=O)(=O)Nc1cccc(CCN2CCC(N3CCCCC3)CC2)c1,2.7%
18,CCNc1cc(C(=O)N[C@@H](Cc2cccc(F)c2)[C@H](O)CNC(C)CCCC(C)C)cc(N2CCCCS2(=O)=O)c1 (stereo not given in full),1.15%
19,COc1ccc(CNC2CCN(C)CC2)cc1-c1ccc(S(=O)(=O)NCc2ccccc2)c(C)c1,7.68%
20,CC(=O)Nc1ccc(OCCN(CC(C)C)c2ccc(C(F)(F)F)c(C#N)c2)c(Cl)c1,6.51%

row,SMILES,inhibition
1,CC(C)CCN1CCC(Oc2ccc(NC(=O)c3ccc4ncccc4c3)cc2Cl)C1 (stereo not given),1.24%
2,O=C(Nc1ccc(-c2cccc(-c3nc4cc(F)ccc4[nH]3)c2)cc1)Nc1ccc(Cl)c(Cl)c1,3.29%
3,c1ccc(-c2cc3cccc(-c4nc5cnccc5[nH]4)c3o2)cc1,10.8%
4,N#Cc1ccc2c(c1)CCN(CCC1CCC(NC(=O)c3cc4cccc(Cl)c4[nH]3)CC1)CC2 (stereo not given),15.5%
5,COc1ccccc1C1CCN(C2CCC(NC(=O)/C=C/c3cccc(C(F)(F)F)c3)CC2)CC1 (stereo not given),3.95%
6,COc1ccc2nc(N(CCCn3ccnc3)C(=O)C=Cc3cccs3)sc2c1,3.73%
7,CCCCOP(=O)(OCCCC)C(=Cc1ccc(O)c2ccccc12)P(=O)(OCCCC)OCCCC,5.02%
8,Cn1cc(CN2CCC(OC(c3ccccc3)c3ccc(Cl)cc3)CC2)cn1 (stereo not given),4.78%
9,C=Cc1sc(CNCCCNc2cc(=O)c3ccccc3[nH]2)c(C)c1Br,0.34%
10,O=C(Nc1cccc(C(F)(F)F)c1)Nc1cc(F)c(F)cc1Cl,1.86%
11,CNCCCNc1ccnc2cc(Cl)ccc12,3.07%
12,CN1CCN(Cc2cccc(-c3ccc4c(Nc5cc(O)c(Cl)cc5F)ccnc4c3)c2)CC1,2.16%
13,Cn1ncc2c3c(CCN4CCC(NCc5cc6c(cn5)OCCO6)CC4)c(Cl)cnc3ccc21,1.09%
14,O=C(Nc1cccc(-c2cccc(CN3CCCC3)c2)c1)c1cccc(Cl)c1,2.72%
15,CCn1c(Cc2ccccc2)nnc1SCC(=O)N1c2ccccc2Sc2ccccc21,4.01%
16,Cc1cccc2nc(-c3cccc(-c4ccc(NC(=O)Nc5ccc(Cl)cc5)cc4)c3)[nH]c12,4.43%
17,COc1ccc(C(=O)CCC(=O)N(Cc2ccc(-c3ccc(CNCCc4ccccc4)cn3)cc2)C(C)CN(C)C)cc1F (stereo not given),2.12%
18,CC(C)(C)c1ccc(-c2nc3c(ccc4nc(N)nc(N)c43)[nH]2)cc1,-1%
19,COc1cc2nc(NCCc3ccccc3)nc(N(C)Cc3ccccc3)c2cc1OC,5.11%
20,CN1CCC(C(=O)Nc2ccc(-c3ccc(-c4nc5cc(C(F)(F)F)ccc5[nH]4)s3)cc2)CC1,-0.08%

# Target: Hexose transporter 1 (Plasmodium falciparum) (UniProt O97467)
# Test: ST_JUDE_LEISH: Cytotoxicity at 2uM final concentration against transgenic Leishmania Mexicana promastigotes LmPfHT that are glucose transport deficient and complemented with the Plasmodium falciparum hexose transporter. Activity is measured by DNA content using SYBR green in vitro
# Type: functional
row,SMILES,inhibition
1,N#Cc1cccc(-c2nc(NCc3cccc(C(F)(F)F)c3)nn2-c2cccc(C(F)(F)F)c2)c1,-0.35%
2,O=C(Nc1ccc(-c2ccc(-c3nc4ccccc4[nH]3)s2)cc1)Nc1ccc(Cl)c(Cl)c1,8.71%
3,CCCCN(CCCC)Cc1cc2ccccc2cc1O,4.13%
4,COc1ccccc1CN1CCC(NC(=O)c2ccc(-c3cccc(Cl)c3)s2)CC1,8.66%
5,CCCN1CCC2(CC1)NC(C(=O)NCCC(C)C)Cc1c2[nH]c2cc(Cl)ccc12 (stereo not given),6.94%
6,Cc1cc(N2CCCC2)nc(Nc2ccc(NC(=O)c3ccccc3F)cc2)n1,2.77%
7,CC(C)(C)CC(=O)Nc1ccc(Nc2cc(-c3ccncc3)cc3ncc(C(N)=O)cc23)cc1,1.53%
8,COc1ccc(CN(C)CCCc2ccc(NC(=O)c3cccc4c(O)c5ccccc5nc34)cc2)cc1OC,3.71%
9,COc1ccc(CNCc2ccsc2)cc1-c1ccc(OC)c(S(=O)(=O)NCCN2CCCC2)c1,1.92%
10,Cc1nc(-c2ccncc2)sc1C(=O)Nc1ccc(Cl)cc1C(=O)Nc1ccc(Cl)cc1,3.01%
11,CCNc1cc(C(=O)N[C@@H](Cc2ccccc2)[C@H](O)CNC23CCC(CC2)CC3)cc(N2CCCCS2(=O)=O)c1,0.04%
12,c1ccc(-c2cc(NCCCCNc3cc(-c4ccccc4)nc4ccccc34)c3ccccc3n2)cc1,7.17%
13,Cc1[nH]c(C)c(-c2ccc(-c3ccc(Cl)cc3)cc2)c(=O)c1Cl,0.3%
14,CS(=O)(=O)c1ccc(OCCCN(Cc2ccccc2C(F)(F)F)c2ccc(C#N)c(C(F)(F)F)c2)cc1,3.33%
15,CC(=O)Nc1ccc(OCCCCN(Cc2ccccc2C(F)(F)F)c2ccc(C(F)(F)F)c(C#N)c2)c(Cl)c1,3.28%
16,COc1ccc(CC2(c3ccc(F)cc3)N=C(N)N(CCCc3ccc(F)c(F)c3)C2=O)cc1 (stereo not given),5.53%
17,Cc1c(Cl)cccc1S(=O)(=O)Nc1cccc(CCN2CCC(N3CCCCC3)CC2)c1,4.32%
18,CCNc1cc(C(=O)N[C@@H](Cc2cccc(F)c2)[C@H](O)CNC(C)CCCC(C)C)cc(N2CCCCS2(=O)=O)c1 (stereo not given in full),2.92%
19,COc1ccc(CNC2CCN(C)CC2)cc1-c1ccc(S(=O)(=O)NCc2ccccc2)c(C)c1,8.41%
20,CC(=O)Nc1ccc(OCCN(CC(C)C)c2ccc(C(F)(F)F)c(C#N)c2)c(Cl)c1,10.4%

row,SMILES,inhibition
1,CC(C)CCN1CCC(Oc2ccc(NC(=O)c3ccc4ncccc4c3)cc2Cl)C1 (stereo not given),2.56%
2,O=C(Nc1ccc(-c2cccc(-c3nc4cc(F)ccc4[nH]3)c2)cc1)Nc1ccc(Cl)c(Cl)c1,1.92%
3,c1ccc(-c2cc3cccc(-c4nc5cnccc5[nH]4)c3o2)cc1,11.5%
4,N#Cc1ccc2c(c1)CCN(CCC1CCC(NC(=O)c3cc4cccc(Cl)c4[nH]3)CC1)CC2 (stereo not given),11.7%
5,COc1ccccc1C1CCN(C2CCC(NC(=O)/C=C/c3cccc(C(F)(F)F)c3)CC2)CC1 (stereo not given),3.68%
6,COc1ccc2nc(N(CCCn3ccnc3)C(=O)C=Cc3cccs3)sc2c1,3.16%
7,CCCCOP(=O)(OCCCC)C(=Cc1ccc(O)c2ccccc12)P(=O)(OCCCC)OCCCC,4.67%
8,Cn1cc(CN2CCC(OC(c3ccccc3)c3ccc(Cl)cc3)CC2)cn1 (stereo not given),1.66%
9,C=Cc1sc(CNCCCNc2cc(=O)c3ccccc3[nH]2)c(C)c1Br,0.27%
10,O=C(Nc1cccc(C(F)(F)F)c1)Nc1cc(F)c(F)cc1Cl,1.72%
11,CNCCCNc1ccnc2cc(Cl)ccc12,4.53%
12,CN1CCN(Cc2cccc(-c3ccc4c(Nc5cc(O)c(Cl)cc5F)ccnc4c3)c2)CC1,6.74%
13,Cn1ncc2c3c(CCN4CCC(NCc5cc6c(cn5)OCCO6)CC4)c(Cl)cnc3ccc21,1.93%
14,O=C(Nc1cccc(-c2cccc(CN3CCCC3)c2)c1)c1cccc(Cl)c1,2.72%
15,CCn1c(Cc2ccccc2)nnc1SCC(=O)N1c2ccccc2Sc2ccccc21,3.52%
16,Cc1cccc2nc(-c3cccc(-c4ccc(NC(=O)Nc5ccc(Cl)cc5)cc4)c3)[nH]c12,5.13%
17,COc1ccc(C(=O)CCC(=O)N(Cc2ccc(-c3ccc(CNCCc4ccccc4)cn3)cc2)C(C)CN(C)C)cc1F (stereo not given),1.14%
18,CC(C)(C)c1ccc(-c2nc3c(ccc4nc(N)nc(N)c43)[nH]2)cc1,-1.54%
19,COc1cc2nc(NCCc3ccccc3)nc(N(C)Cc3ccccc3)c2cc1OC,5.4%
20,CN1CCC(C(=O)Nc2ccc(-c3ccc(-c4nc5cc(C(F)(F)F)ccc5[nH]4)s3)cc2)CC1,0.49%
